Records with an inconclusive call do not appear. A call without a number means that no potency is given here. A number with no mark means an inactive call. Active and inactive are the calls of the source. Calls come from the whole dose curve.

The experiment in a line: A High-Content qHTS Against Drug Library for the Identification of Small Molecules that Inhibit DYT1 Early Onset Primary Dystonia-Associated Cell Pathology (AID 1645839). As to conditions: HEK293 Flp-In EGFP-delE TorsinA, punctate imaging, 48 h; series mostly up to 46.1 µM. In outline: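 Flp-In T-REx 293 cells with tetracycline-inducible EGFP-delE hTOR1A (WT EGFP-hTOR1A as reference), 800 cells/well; compound added with tetracycline, 48 h at 37 C. Fixed, permeabilized cells imaged; %pathology (punctate TorsinA) primary, cell count counterscreen.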
On the technique in general: Quantitative high-throughput screening tests each substance at several concentrations.
As for `CO/N=C(\C(=O)O)c1csc(NC(=O)CCl)n1`, the Potency result is “inactive”.
For the compound `COc1cc(S(N)(=O)=O)cc(C(=O)O)c1OC`, the Potency result is “inactive”.
In the case of `NCC[C@H](O)C(=O)N[C@@H]1C[C@H](N)[C@@H](O[C@H]2O[C@H](CN)[C@@H](O)[C@H](O)[C@@H]2O)[C@H](O)[C@@H]1O[C@H]1O[C@H](CO)[C@@H](O)[C@H](N)[C@@H]1O`, the % pathology change, negative = correction is -0.271% [at 0.369 µM].
Regarding `CCOC(=O)Oc1ccc(CCNC(=O)[C@H](CCSC)NC(C)=O)cc1OC(=O)OCC`, the Potency result was “inactive”.
As to `CC(=O)Nc1c(I)c(NC(C)=O)c(I)c(C(=O)O)c1I`, the Potency entry was “inactive”.
On to `Cc1coc2ccccc2c1=O`, for which the Potency result is “inactive”.
As for `O=C(O)c1ccc(OCCN2CCCCC2)cc1`, the Potency entry is “inactive”.
For `C1=CC2C3C=CC(C3)C2C1` (stereo not given), the Potency entry is “inactive”.
On the same count and under the same terms, the value for `O=C(O)C(=O)Nc1cccc(-c2nn[nH]n2)c1` was “inactive”; that for `O=C(CCCl)NCc1ccccc1` was “inactive”; that for `COc1cc(C=O)ccc1O` was “inactive”.
On to `Cc1cnc(NS(=O)(=O)c2ccc(N)cc2)nc1`, for which the Potency entry was “inactive”.
Take `CCCC(CCC)(C(=O)OCC)C(=O)OCC`: the Potency entry is “inactive”.
With `CC(C)(C)C1CCC(CC2=C(O)c3ccccc3C(=O)C2=O)CC1` (stereo not given), the Potency result is “inactive”.
With `CCO[C@H](Cc1ccc(OCCc2ccc(OS(C)(=O)=O)cc2)cc1)C(=O)O`, the Potency result was “inactive”.

The record behind these values is PubChem BioAssay (NCATS).
